Assays:
Conditions in all cases: concentration: 1 μM,replicates: in singlicate; n = 1
CAMK1 = test system: CAMK1
CAMK2A = test system: CAMK2A
CAMK2B = test system: CAMK2B
CAMK2D = test system: CAMK2D
CAMK2G = test system: CAMK2G
CAMK4 = test system: CAMK4
CAMKK1 = test system: CAMKK1
CAMKK2 = test system: CAMKK2
CASK = test system: CASK
CDC2L1 = test system: T1, CDC2L1
T1 construct: gene CDK11B

CDC2L2 = test system: CDC2L2
CDC2L5 = test system: T2, CDC2L5
T2 construct: gene CDK13

CDK11 = test system: T3, CDK11
T3 construct: gene CDK19

CDK2 = test system: CDK2
CDK3 = test system: CDK3
CDK4-cyclinD1 = test system: CDK4-cyclinD1
CDK4-cyclinD3 = test system: CDK4-cyclinD3
CDK4 = test system: CDK4
CDK5 = test system: CDK5
CDK7 = test system: CDK7
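Further: KINOMEscan kinase panel screen.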

SMILES | %Inh (CAMK1) [%] | %Inh (CAMK2A) [%] | %Inh (CAMK2B) [%] | %Inh (CAMK2D) [%] | %Inh (CAMK2G) [%] | %Inh (CAMK4) [%] | %Inh (CAMKK1) [%] | %Inh (CAMKK2) [%] | %Inh (CASK) [%] | %Inh (CDC2L1) [%] | %Inh (CDC2L2) [%] | %Inh (CDC2L5) [%] | %Inh (CDK11) [%] | %Inh (CDK2) [%] | %Inh (CDK3) [%] | %Inh (CDK4-cyclinD1) [%] | %Inh (CDK4-cyclinD3) [%] | %Inh (CDK4) [%] | %Inh (CDK5) [%] | %Inh (CDK7) [%]
CSc1nccc(-c2c(-c3ccc(F)cc3)ncn2CCCN2CCOCC2)n1.Cl [SB-217146] | 6 | 0 | 0 | 0 | 0 | 0 | 0 | 0 | 0 | 0 | 0 | 0 | 0 | 0 | 0 | 0 | 0 | 16 | 0 | 12
Cc1n[nH]c2cc(Nc3ccnc(Nc4cccc(CN5CCOCC5)c4)n3)ccc12 [GW682569] | 43 | 0 | 0 | 5 | 0 | 0 | 21 | 13 | 0 | 7 | 24 | 0 | 19 | 0 | 5 | 0 | 0 | 31 | 0 | 0
COC(=O)c1cccc(NC(=O)NC2CCN(c3ccnc(NCc4ccc(F)cc4)n3)CC2)c1 [GSK1379860] | 0 | 0 | 0 | 0 | 1 | 0 | 0 | 0 | 0 | 0 | 0 | 0 | 12 | 0 | 9 | 0 | 0 | 0 | 2 | 0
Cn1ccc2ncnc(Oc3ccc(NC(=O)Nc4cccc(C(F)(F)F)c4)c(F)c3)c21 | 0 | 6 | 8 | 6 | 10 | 15 | 18 | 19 | 0 | 19 | 0 | 33 | 99.3 | 7 | 39 | 16 | 0 | 0 | 10 | 68
O=c1[nH]cc(-c2ccc(O)cc2)c2sc(-c3ccncc3)cc12 [GSK1033723] | 6 | 0 | 0 | 4 | 29 | 0 | 15 | 15 | 15 | 0 | 12 | 0 | 0 | 0 | 1 | 0 | 0 | 31 | 0 | 0
CCn1c(-c2nonc2N)nc2cncc(CNC3CCNCC3)c21.Cl [SB-747651] | 19 | 0 | 0 | 5 | 17 | 71 | 1 | 16 | 16 | 0 | 0 | 0 | 5 | 0 | 11 | 0 | 14 | 33 | 0 | 0
CN1CCN(CCNc2nc3cc(Oc4ccc(NC(=O)Nc5cc(C(F)(F)F)ccc5F)cc4)ccc3[nH]2)CC1.Cl.Cl [GW768504] | 15 | 0 | 0 | 0 | 0 | 20 | 0 | 0 | 16 | 0 | 7 | 0 | 47 | 0 | 6 | 0 | 0 | 2 | 0 | 96.6
CCN1CCN(CCCC(=O)Nc2n[nH]c3nc(-c4ccc(O)cc4)c(Br)cc23)CC1 [SB-731579] | 0 | 0 | 0 | 0 | 0 | 10 | 0 | 0 | 0 | 0 | 4 | 0 | 0 | 1 | 30 | 99.5 | 95.1 | 22 | 0 | 94.7
O=C1NCCc2[nH]c(-c3ccncc3)cc21 | 13 | 9 | 10 | 0 | 0 | 0 | 0 | 0 | 0 | 0 | 0 | 38 | 22 | 1 | 13 | 21 | 36 | 27 | 29 | 71
Cc1ccc(C(=O)Nc2ccc(Oc3ccc4nc(NC(=O)C5CC5)cn4c3)c(F)c2)c(=O)n1-c1ccccc1 | 0 | 0 | 0 | 0 | 3 | 10 | 11 | 10 | 12 | 0 | 7 | 0 | 88 | 1 | 36 | 21 | 0 | 0 | 0 | 76
CCn1c(-c2nonc2N)nc2cncc(Br)c21 [SB-738004] | 14 | 27 | 29 | 27 | 14 | 0 | 25 | 17 | 29 | 0 | 13 | 18 | 14 | 1 | 3 | 43 | 0 | 36 | 0 | 48
COc1cccc(CNC(=O)NC2CCN(c3ccnc(Nc4cc(OC)c(OC)c(OC)c4)n3)C2)c1 (stereo not shown) [GSK1379765] | 35 | 0 | 0 | 0 | 19 | 0 | 16 | 14 | 0 | 0 | 25 | 0 | 22 | 0 | 8 | 4 | 0 | 14 | 0 | 0
C[C@@H]1CNc2c(sc3ccc4nc(-c5ccncc5)ccc4c23)C(=O)N1 | 19 | 25 | 23 | 22 | 14 | 13 | 27 | 47 | 0 | 4 | 2 | 0 | 25 | 0 | 0 | 0 | 2 | 0 | 11 | 77
Cn1ccc2ncnc(Oc3ccc(NC(=O)Nc4ccnc(C(F)(F)F)c4)c(Cl)c3)c21 | 0 | 0 | 0 | 13 | 25 | 0 | 13 | 7 | 0 | 0 | 0 | 20 | 98 | 0 | 0 | 0 | 0 | 0 | 0 | 1
CN1CCN(CCCNc2nccc(-c3c(-c4ccc(F)cc4)nn4cc(C(N)=O)ccc34)n2)CC1 [GW622475] | 31 | 0 | 0 | 21 | 37 | 0 | 11 | 30 | 3 | 6 | 17 | 0 | 40 | 0 | 18 | 0 | 0 | 20 | 0 | 0
Cc1ccn2nc(-c3ccc(F)cc3)c(-c3ccncc3)c2c1.Cl [GW457859] | 16 | 0 | 0 | 0 | 15 | 0 | 0 | 9 | 6 | 0 | 24 | 0 | 1 | 0 | 2 | 18 | 0 | 50 | 0 | 47
CC(=O)Nc1nc2cnc(Nc3cc(NC(=O)c4cccc(CC(C)(C)C#N)c4)ccc3C)nc2s1 | 4 | 0 | 0 | 7 | 14 | 0 | 21 | 11 | 0 | 16 | 16 | 66 | 79 | 15 | 0 | 1 | 15 | 45 | 14 | 36
O=C(Nc1ccccc1)c1cccc(Oc2ccc3nccn3n2)c1 | 0 | 0 | 12 | 14 | 0 | 0 | 6 | 0 | 8 | 96 | 28 | 0 | 0 | 0 | 15 | 11 | 6 | 22 | 0 | 12
Cc1cccc(-c2nc(Nc3ccncc3)c3sccc3n2)n1 [GW869641] | 24 | 3 | 9 | 14 | 18 | 0 | 11 | 23 | 21 | 6 | 0 | 11 | 8 | 3 | 0 | 0 | 24 | 23 | 14 | 44
OCCn1cc(-c2cnc3nnn(Cc4ccc5ncccc5c4)c3n2)cn1 | 0 | 0 | 0 | 0 | 0 | 0 | 0 | 0 | 0 | 11 | 0 | 0 | 0 | 0 | 5 | 0 | 0 | 0 | 0 | 15

Reference: paper PMC5540273 (PLoS ONE, 2017)
